# In all, about 290,000 compounds went through this assay and about 2,300 (0.79%) were called active. Shown is part of a subset that was picked to be rich in actives. Values without a mark were called inactive. Rule as the data show it: active = inhibition above about 22%; inactive = the rest.
# Test: IEC-6 cell viability reduction – luminescence, cytotoxicity control for KLF5 inhibitor project, primary screen (AID 1825);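 also: 0% = plate median of test compound wells and 100% = cytotoxic reference compound wells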
# Conditions: IEC-6 cytotoxicity, at 5 µM, stronger effect = higher value
row,SMILES,inhibition
1,O=C(NC(Nc1nc2ccc([N+](=O)[O-])cc2s1)(C(F)(F)F)C(F)(F)F)c1ccccc1,28% (active)
2,COc1ccc(Nc2cc(C)nc(-n3nc(C)cc3C)n2)cc1,84.8% (active)
3,N#CCc1ccc(NC(=O)c2ccccc2C(=O)Nc2ccc(CC#N)cc2)cc1,-5.3%
4,CCCCNC(=O)CCn1nc(-c2ccc(Cl)cc2)ccc1=O,-2.4%
5,O=c1ccc2cc(S(=O)(=O)NCCCc3ccccc3)ccc2[nH]1,-3.7%
6,COc1ccc(C23NCCN2C(=O)c2ccccc23)cc1 (stereo not drawn),1.3%
7,COC(=O)C(C)Sc1nc2c(c(=O)n(C)c(=O)n2C)n1Cc1cccc(C)c1 (stereo not drawn),-2.6%
8,Cc1ccc(-c2cc(=O)c3ccc(F)cc3[nH]2)cc1,-6.3%
9,O=C(c1ccccc1F)N(Cc1ccccc1)Cc1ccccc1,-1.4%
10,CCOC(=O)N1CCN(CCC(=O)Nc2ccccc2)CC1,-5.3%
11,COc1cc(OC)cc(C(=O)N[C@H](C(=O)Nc2nc3ccccc3[nH]2)C(C)C)c1,18.7%
12,Cc1nc(Nc2ccc3c(c2)OCCO3)c2nnn(Cc3ccccc3Cl)c2n1,22.2% (active)
13,COc1ccc(CCNC(=O)c2c(C)nn(-c3ccccc3)c2Cl)cc1,-1.7%
14,CCOc1ccc2nc(Nc3nc4ccc(NC(C)=O)cc4s3)sc2c1,-2.2%
15,COc1ccc(N2CCN(C(=O)[C@@H](NC(=O)c3cc(OC)cc(OC)c3)C(C)C)CC2)cc1,-4.9%
16,CN(C)CCNC(=O)c1[nH]nc2c1CCc1ccccc1-2,-3.9%
17,O=C(c1cc(COc2ccc(F)c(F)c2)on1)N1CCOCC1,0.8%
18,COC(=O)c1ccc(NC(=O)CSc2nncn2-c2cccnc2)cc1,0.4%
19,CN(C)c1nc(=Nc2cccc(Cl)c2)ss1,56.2% (active)
20,COc1ccc(-c2cn(-c3ccc(OC)cc3)c(=S)[nH]2)cc1,-3.2%
21,CCCc1nc(NCc2ccc3c(c2)OCO3)c2nnn(Cc3ccccc3Cl)c2n1,0.3%
22,COc1ccccc1N1CCN(C(=O)c2cc(=O)c3cc(C)cc(C)c3o2)CC1,93.6% (active)
23,Cn1c(=O)c2c(nc(NCCc3ccccc3)n2Cc2ccccc2)n(C)c1=O,-1.8%
24,Cc1cc(C)n2nc(SCC(N)=O)nc2n1,4.6%
25,Cc1ccc(-n2ncc3c2CCCC3NC(=O)c2cnccn2)cc1C (stereo not drawn),3.7%
26,CCOc1ccccc1NC(=O)Cc1cccs1,-0.9%
27,CC(=O)NCC(=O)NC1CCCc2c1cnn2-c1ccccc1F (stereo not drawn),-1.9%
28,Cc1cccc(-n2ncc(C#N)c2-n2cccc2)c1,1.1%

# Source: PubChem BioAssay AID1825 (The Scripps Research Institute Molecular Screening Center, 2009)
